# Experimental data published in the OligoGym collection.
# Biological target: SPATA2
# Assay: pooled miR-30 sensor sort-seq; sequence = guide strand
# Details: shRNA
# Note: reference of the scale not given here.
row,Sequence,sensor-assay potency score (higher = more potent)
1,TTGATGTAGCCCTTGGAGCTGG,-0.512
2,TTGACAGTACAGTAAGAGGGGC,-0.34
3,TCTGAGCAGCCACACATCCGGC,-1.47
4,TGGAACTGCACGTACTTCCGAA,-0.761
5,TTGTGAGTGGATTTCTAGCATC,-1.52
6,TCATAGAACTGGATCAGCCGGA,0.651
7,TCTTCCAGTAATGTCGACTTGA,0.423
8,TGAGTGGATTTCTAGCATCTGC,-1.11
9,TGAGACTTTTGAACACTGGGTG,0.544
10,TTGTCCTTCACTTGTGAGTGGA,-0.193
11,TCACTCTTTTTGTAGCAGGGGT,-0.679

# Biological target: SPATA5L1
# Assay: as above
# Details: shRNA
row,Sequence,sensor-assay potency score (higher = more potent)
1,TTGTCTTAAGTCCAACACCATC,-1.76
2,TAATCTTCCAGGTCGTAACAAA,-1.18
3,TTAACTTCAGTTTTACATCTTC,0.121
4,TATCTAATCTTCCAGGTCGTAA,-0.994
5,AAAAACTTCTTGAAACTCCTGT,1.07
6,TTCTTGAACATCACATCCTGTC,-0.27
7,TTATCTAATCTTCCAGGTCGTA,-0.899
8,TAGATGATCTTATCTAATCTTC,-0.209
9,TTGAACATCACATCCTGTCTTG,0.227
10,TTCTGAATCTCCAACAAACGGT,-0.635
11,TGATCTTATCTAATCTTCCAGG,-0.767
12,TTGCTTGTCGAAATATCTGAGA,-0.878

# Biological target: SPATS2L
# Assay: as above
# Details: shRNA
row,Sequence,sensor-assay potency score (higher = more potent)
1,TTCTTCTTTAACTTTATCCATT,-1.35
2,TTGATCTTCTTCACGGAACTAT,-0.0493
3,TATATTCTGATTGACACTCTTT,0.138
4,TATTGTTCTTCTTTTTTCCTGT,0.296
5,TTCATTATTGCTTTTGTTGGGA,0.203
6,TTGAATTGCACTGCCATCCACA,0.0707
7,TTCGTTAGCAGAATCTGTGGAC,0.593
8,TTGTTGGGAACAACTGATCTAA,-0.513
9,TTGTCTTTAGCATCTTTGTTGC,-0.548
10,TTGGTTAGAAGATCCATTCTGC,0.635
11,TATCTAGTTAGAGAAACGGTGC,-0.565
12,TTTAGAACTTGAATTGCACTGC,0.683

# Biological target: SPESP1
# Assay: as above
# Details: shRNA
row,Sequence,sensor-assay potency score (higher = more potent)
1,TAGATCTAGAATTACACAGCAT,-0.409
2,TTGTTTGGTTTGATCGACCAGA,-0.327
3,TAGATTTTTTCTCACGACCTGG,-0.569
4,TTGTTTTGCAGCTGGCTCCGGC,-0.682
5,TTTTATTACTTGTTCGTCCTAC,0.295
